Results filed as inconclusive are left out. The source made the active and inactive calls. Unless noted, the call rests on the fitted dose curve; in most records, active means well fitted curve in the direction sought with a large enough effect in the repeat runs; inconclusive means weak or mixed curves; inactive means no such curve, though single readings can be large; an effect the other way counts as inactive or inconclusive.
Key:
[1] = qHTS assay for small molecule agonists of the p53 signaling pathway (AID 651631; calls by dose curve; further: nearly all actives have a fitted effect of over 15% in size)
How it was run: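 We treat p53RE-bla HCT-116 cells with compounds for 16 h at 37 °C, add LiveBLAzer B/G FRET substrate for 2 h at room temperature, and measure fluorescence intensity.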

[2] = qHTS assay for small molecules that induce genotoxicity in human embryonic kidney cells expressing luciferase-tagged ATAD5 (AID 651632); further: nearly all actives have a fitted effect of over 15% in size
How it was run: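 ATAD5-luc HEK293T, 2,000 cells/well; cpd or DMSO pin-transferred; 16 hr, 37C/5% CO2; Amplite 30 min RT; luminescence.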

[3] = qHTS assay for small molecule agonists of the p53 signaling pathway - cell viability (AID 651633; calls by dose curve;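 further: p53RE-bla HCT reporter cells with a stable beta-lactamase p53 reporter; series mostly up to about 83 µM; nearly all actives have a fitted effect of over 30% in size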)
How it was run: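 p53RE-bla cells were treated with compound for 16 hours at 37 C. Cytotoxicity was then measured as CellTiter-Glo luminescence after 30 min at room temperature.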

[4] = qHTS assay for small molecules that induce genotoxicity in human embryonic kidney cells expressing luciferase-tagged ATAD5 - cell viability (AID 651634; calls by dose curve; further: nearly all actives have a fitted effect of over 25% in size)
How it was run: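 Fluorescence from CellTiter-Fluor, reporting protease activity within live cells, served as the viability read-out. HEK293T cells carrying luciferase-tagged ATAD5 had been treated with compound for 15.5 hr at 37C.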

[5] = qHTS assay for small molecule disruptors of the mitochondrial membrane potential - cell viability (AID 720634; calls by dose curve;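 further: human HepG2 liver cancer cells; series mostly up to about 83 µM; nearly all actives have a fitted effect of over 20% in size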)
How it was run: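 Cells: HepG2, 2,000/well, attached overnight. Compound 1 hr, 37 C/5% CO2. +m-MPI dye, +CellTiter-Glo 30 min RT. Readout: luminescence (ATP).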

[6] = qHTS assay to test for compound auto fluorescence at 590 nm (red) in HepG2 cells (AID 720674)
How it was run: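 Seeding: 2,000 HepG2 cells/well, MEM/10% FBS, overnight 37 C. Dosing: compound vs DMSO. Incubation: 1 hr, 37 C, 5% CO2. Read: fluorescence 540 ex/590 em, Rose Bengal sodium as red reference.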

[7] = qHTS assay to test for compound auto fluorescence at 535 nm (green) in HepG2 cells (AID 720675)
[8] = qHTS assay to test for compound auto fluorescence at 460 nm (blue) in HEK293 cells (AID 720678)
How it was run: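 Triamterene serves as the blue fluorophore standard. Compound signal at 405/460 nm is read in HEK293 wells (2,000 cells, 10% dialyzed FBS) after overnight treatment at 37C.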

[9] = qHTS assay to test for compound auto fluorescence at 590 nm (red) in HEK293 cells (AID 720679)
How it was run: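 We plated HEK293 cells in 10% dialyzed FBS medium, let them adhere for 4-5 hr, then added 23 nL compound. Overnight at 37C and 5% CO2 preceded fluorescence measurement at 540/590nm.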

[10] = qHTS assay to test for compound auto fluorescence at 535 nm (green) in HEK293 cells (AID 720680)
[11] = qHTS assay to test for compound auto fluorescence at 460 nm (blue) in HEK293 cell free culture (AID 720681)
How it was run: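 Compounds were added to cell-free DMEM with 10% FBS and fluorescence read directly. The blue channel used 405 nm excitation and 460 nm emission, with triamterene as the reference fluorophore.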

[12] = qHTS assay to test for compound auto fluorescence at 535 nm (green) in HEK293 cell free culture (AID 720682)
How it was run: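 Green-channel intensity (Ex/Em 485/535 nm) was recorded from compound-treated wells containing only DMEM with 10% FBS. Fluorescein provided the equivalency standard.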

[13] = qHTS assay to test for compound auto fluorescence at 590 nm (red) in HEK293 cell free culture (AID 720683)
How it was run: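 Cell-free wells of DMEM with 10% FBS received compound, and intrinsic fluorescence was read at excitation/emission 540/590 nm. Values expressed as equivalence to Rose Bengal sodium.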

[14] = qHTS assay to test for compound auto fluorescence at 590 nm (red) in HepG2 cell free culture (AID 720684)
How it was run: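 Compounds are added to culture medium (MEM, 10% FBS) lacking cells, then fluorescence is read at excitation 540 nm, emission 590 nm, with Rose Bengal sodium as the equivalency standard.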

[15] = qHTS assay to test for compound auto fluorescence at 460 nm (blue) in HepG2 cell free culture (AID 720685)
How it was run: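 Compound (23 nL) or DMSO pinned into cell-free MEM with 10% FBS; blue fluorescence read at 405/460 nm excitation/emission, expressed as auto-fluorescence equivalency to triamterene.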

[16] = qHTS assay to test for compound auto fluorescence at 535 nm (green) in HepG2 cell free culture (AID 720686)
[17] = qHTS assay to test for compound auto fluorescence at 460 nm (blue) in HepG2 cells (AID 720687)
How it was run: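 HepG2 cells in MEM with 10% FBS, attached overnight at 37 C, were exposed to compound or DMSO for 1 hr at 37 C, 5% CO2. Blue fluorescence was read at 405/460 nm, with triamterene as reference fluorophore.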

[18] = biological target: Glucocorticoid receptor (Homo sapiens) (UniProt P04150); test: qHTS assay to identify small molecule agonists of the glucocorticoid receptor (GR) signaling pathway (AID 720691; active means well fitted activation curve with a large enough effect in the signal ratio in the repeat runs, not every such curve was filed as active; the % refers to the signal ratio)
Glucocorticoid receptor (Homo sapiens), sequence (P04150 whole entry, looked up): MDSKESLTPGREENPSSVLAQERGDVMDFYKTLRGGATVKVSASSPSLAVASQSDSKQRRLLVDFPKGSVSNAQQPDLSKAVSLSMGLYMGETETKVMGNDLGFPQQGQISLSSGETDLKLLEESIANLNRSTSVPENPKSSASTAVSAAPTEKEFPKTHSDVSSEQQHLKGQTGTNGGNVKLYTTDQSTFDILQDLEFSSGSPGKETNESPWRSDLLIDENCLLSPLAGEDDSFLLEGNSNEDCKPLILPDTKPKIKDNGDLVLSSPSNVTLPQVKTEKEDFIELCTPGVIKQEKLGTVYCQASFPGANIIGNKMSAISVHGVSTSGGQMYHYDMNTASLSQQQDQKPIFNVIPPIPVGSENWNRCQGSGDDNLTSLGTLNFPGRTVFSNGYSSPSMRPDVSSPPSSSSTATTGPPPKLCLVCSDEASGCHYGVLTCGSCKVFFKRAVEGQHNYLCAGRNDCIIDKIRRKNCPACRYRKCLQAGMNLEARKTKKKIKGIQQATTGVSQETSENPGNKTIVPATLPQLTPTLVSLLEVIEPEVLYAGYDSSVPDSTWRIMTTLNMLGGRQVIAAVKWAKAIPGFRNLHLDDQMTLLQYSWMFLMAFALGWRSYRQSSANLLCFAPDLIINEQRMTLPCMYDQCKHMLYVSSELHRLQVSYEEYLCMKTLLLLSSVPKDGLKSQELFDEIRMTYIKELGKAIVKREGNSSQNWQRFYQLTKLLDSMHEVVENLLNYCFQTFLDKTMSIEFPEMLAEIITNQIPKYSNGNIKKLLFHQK
How it was run: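 Fluorescence intensity from LiveBLAzer B/G FRET substrate (2 h, room temperature) reports beta-lactamase expression driven by the glucocorticoid response element in GR-bla HeLa cells after 18 h compound exposure at 37 C.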

[19] = biological target: Glucocorticoid receptor (Homo sapiens) (UniProt P04150); test: qHTS assay to identify small molecule antagonists of the glucocorticoid receptor (GR) signaling pathway (AID 720692; active means well fitted inhibition curve with a large enough effect in the signal ratio in the repeat runs, not every such curve was filed as active; the % refers to the signal ratio)
How it was run: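 HeLa GR-bla cells; cmpd + dex 5 nM final, 18 h 37 C; LiveBLAzer B/G FRET substrate 2 h RT; fluorescence intensity read. Antagonist mode, qHTS.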

[20] = qHTS assay for small molecule disruptors of the mitochondrial membrane potential (AID 720635)
How it was run: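 HepG2 cells exposed to compound 1 hr at 37C, then Mito-MPS dye 30 min. Ratio read of aggregate (540/590 nm) versus monomer (490/535 nm) fluorescence.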

Measured: Potency

CCOC(=O)COC(=O)c1ccccc1C(=O)OCC
not listed: [20]
inactive: all other assays above

c1coc(CNc2ncnc3nc[nH]c23)c1
not listed: [16] | [18] | [19] | [20]
inactive: all other assays above

CCCCCC(C)N (stereo not drawn)
not listed: [7] | [16] | [17]
inactive: all other assays above

OCCCCCO
not listed: [5] | [6] | [7] | [13] | [18] | [19] | [20]
inactive: all other assays above

CCCCCCCC1CCCC1=O (stereo not drawn)
not listed: [10] | [11] | [18] | [19] | [20]
inactive: all other assays above

CCCCOCCOC(=O)CCCCCCCCC(=O)OCCOCCCC
not listed: [6] | [13] | [18] | [19] | [20]
inactive: all other assays above

CCCc1nn(C)c2c(=O)[nH]c(-c3cc(S(=O)(=O)N4CCN(C)CC4)ccc3OCC)nc12
not listed: [7] | [11] | [17] | [18] | [19] | [20]
inactive: all other assays above

CCOC(=O)CCC(=O)OCC
not listed: [5] | [7] | [16] | [17] | [18] | [20]
inactive: all other assays above

C=COCC1CCC(COC=C)CC1 (stereo not drawn)
not listed: [4] | [16] | [19]
inactive: all other assays above

CC(C)C[C@@H](N)C(=O)O
not listed: [5] | [6] | [7] | [13] | [19] | [20]
inactive: all other assays above

CC(C)CCCO
not listed: [6] | [8] | [20]
inactive: all other assays above

CC(=O)N[C@H]1[C@H]([C@H](O)[C@H](O)CO)OC(C(=O)O)=C[C@@H]1N=C(N)N
not listed: [6] | [11] | [17] | [18] | [20]
inactive: all other assays above

[O-][n+]1cccc(CO)c1
not listed: [4]
inactive: all other assays above

CC1=CCC(O)(C(C)C)CC1 (stereo not drawn)
not listed: [8] | [17] | [20]
inactive: all other assays above

CCCCCCCCCCCCSC
not listed: [10] | [11] | [13] | [20]
inactive: all other assays above

C[N+](C)(C)CCCCCCCCCC[N+](C)(C)C
not listed: [11] | [16] | [17] | [19] | [20]
inactive: all other assays above

From PubChem BioAssay (Tox21)
